{"source": "PubChem BioAssay (NCI)", "note": "About 83,000 compounds went through this panel and 20% of them were active in at least one assay; those are over-represented in the sample as a whole.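 Treatment: one concentration, 48 hours, 96-well format. Scoring: percent growth, with anything below 10 considered active.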 A number with no mark means an inactive call. Calls of active or inactive are those of the source."}
{"system": "SF-539 CNS", "test": "NCI-60 one-dose screen, 48 h (100 = growth as untreated, 0 = no growth, -100 = all killed)", "conditions": "10 µM"}
{"smiles": "CN(C)c1cccc2c(S(=O)(=O)Nc3cccc(-c4csc(NC(=O)CCCCCN5CCN(c6cc7c(cc6F)C(=O)N(C6CCC(=O)NC6=O)C7=O)CC5)n4)c3)cccc12", "note": "(configuration not stated)", "growth": "78.5%"}
{"smiles": "CC(=C(c1ccc(OCCN2CCCCC2)cc1)c1ccc(OCCN2CCCCC2)cc1)c1ccccc1", "growth": "-93.3% (active)"}
{"smiles": "CC[C@@]1(O)C(=O)OCc2c1cc1n(c2=O)Cc2c-1nc1cc(F)c(C)c3c1c2[C@@H](N)CC3", "growth": "-74.9% (active)"}
{"smiles": "O=C(Cn1cc(CSc2nnc3oc4ccccc4n23)nn1)Nc1cccc(Cl)c1", "growth": "70.6%"}
{"smiles": "C=C(C)[C@@H]1CC[C@]2(C(=O)OC)CC[C@]3(C)[C@H](CC[C@@H]4[C@@]5(C)CC[C@H](N)C(C)(C)[C@@H]5CC[C@]43C)[C@@H]12", "growth": "-99.8% (active)"}
{"smiles": "COc1ccc(-c2nc(S(=O)(=O)c3ccc(C)cc3)c(S(C)(=O)=O)o2)cc1", "growth": "-100% (active)"}
{"smiles": "CCN1CCN(c2ccc(NC(=O)Nc3ccc(-c4cc(C(=O)NC(C)C)c5ncccc5n4)cc3)cc2C(F)(F)F)CC1", "growth": "-98.9% (active)"}
{"smiles": "C=C[C@H]1[C@H](O[C@@H]2OC(CO)[C@@H](O)[C@H](O)C2OC(=O)c2c(O)cc(O)cc2-c2cccc(O)c2)OC=C2C(=O)OCC[C@H]21", "note": "(some centres not stated)", "growth": "104%"}
{"smiles": "COc1ccc(C(C)=C(c2ccc(OCCCN(C)C)cc2)c2ccc(OCCCN(C)C)cc2)cc1", "growth": "-99.5% (active)"}
{"smiles": "CC1(C)CC[C@]23CC[C@]4(C)[C@H](CC[C@@H]5[C@@]6(C)CC[C@H](N)C(C)(C)[C@@H]6CC[C@]54C)[C@H]2[C@H]1OC3=O", "growth": "-99.3% (active)"}
{"smiles": "CCN1CCN(c2ccc(NC(=O)Nc3ccc(-c4cc(C(=O)NC)c5ncccc5n4)cc3)cc2C(F)(F)F)CC1", "growth": "-100% (active)"}
{"smiles": "COc1ccc2[nH]c(O)c(N=NC(=O)c3cc(-c4ccc(C)cc4)nc4ccccc34)c2c1", "growth": "92.3%"}
{"smiles": "O=C(Cn1cc(CSc2nnc3oc4ccccc4n23)nn1)Nc1ccc(Br)cc1", "growth": "29.9%"}
{"smiles": "CN1CCN(c2ccc(Nc3nc(N4CCN(S(=O)(=O)c5ccc(F)cc5)CC4)c4sccc4n3)cc2)CC1", "growth": "-100% (active)"}
{"smiles": "COc1ccccc1NCc1ccc(CO)n1-c1ccc(C)cc1", "growth": "94.7%"}
{"smiles": "CC(=C(c1ccc(OCCCN(C)C)cc1)c1ccc(OCCCN(C)C)cc1)c1ccccc1", "growth": "-100% (active)"}
{"smiles": "CN1CCN(c2ccc(Nc3nc(NCCCNC(=O)c4ccccc4)c4sccc4n3)cc2)CC1", "growth": "-89.5% (active)"}
{"smiles": "CCCCCc1ccc(S(=O)(=O)N(C(C)=O)c2cc(-c3csc(N(C)C(C)=O)n3)ccc2N2CCN(C)CC2)cc1", "growth": "-95.7% (active)"}
{"smiles": "C=C1CC[C@H](C(=C)C)[C@H]2C=C(C)C(=O)C3=C(C(=O)[C@@](C)(O)C3)[C@H]12", "growth": "-98.4% (active)"}
{"smiles": "CC(=O)Nc1nc(-c2ccc(N3CCN(C)CC3)c(NS(=O)(=O)c3cccc4c(N(C)C)cccc34)c2)cs1", "growth": "16%"}
{"smiles": "CNC(=O)c1cccc(N2CCc3c2ccc(NC(=O)Nc2ccc(N4CCN(C)CC4)c(C(F)(F)F)c2)c3F)c1", "growth": "-100% (active)"}
{"smiles": "CN1CCN(c2ccc(Nc3nc(N4CCN(S(=O)(=O)c5ccc(Cl)cc5)CC4)c4sccc4n3)cc2)CC1", "growth": "-100% (active)"}
{"smiles": "CC1(C)CC[C@]2(C(=O)NCCCNCCCCNCCCN)CC[C@]3(C)C(=CC[C@@H]4[C@@]5(C)Cc6c([nH]c7ccccc67)C(C)(C)[C@@H]5CC[C@]43C)[C@H]2C1", "growth": "90.7%"}
{"smiles": "C=CC(=O)Nc1nc(-c2cccc(NS(=O)(=O)c3cccc4c(N(C)C)cccc34)c2)cs1", "growth": "-100% (active)"}
{"smiles": "COC1CC(Cn2cc(COc3ccc4ccc(=O)oc4c3)nn2)C(OCc2ccccc2)C(OCc2ccccc2)C1OCc1ccccc1", "note": "(configuration not stated)", "growth": "102%"}
{"system": "UACC-257 melanoma", "test": "NCI-60 one-dose screen, 48 h (100 = growth as untreated, 0 = no growth, -100 = all killed)", "conditions": "10 µM"}
{"smiles": "Cc1ccc(C(=O)NCCCNc2nc(Nc3ccc(N4CCN(C)CC4)cc3)nc3ccsc23)cc1", "growth": "-17.7% (active)"}
{"smiles": "O=C(c1ccc(-n2c(=O)[nH]c3ccccc3c2=O)cc1)N1CCOCC1", "growth": "127%"}
{"smiles": "O=S(=O)(c1ccc(Cl)cc1)c1nc(-c2ccccc2)oc1S(=O)(=O)c1ccc(Cl)cc1", "growth": "85.5%"}
{"smiles": "Cc1ccc(C(C)C)cc1NC(=O)c1ccccc1N(C)C", "growth": "86.5%"}
{"smiles": "COc1ccc2[nH]c(O)c(N=NC(=O)COc3ccc(NC(=O)Nc4ccc(Cl)c(Cl)c4)cc3)c2c1", "growth": "11.3%"}
{"smiles": "COc1cccc(-c2nn(-c3ccccc3)cc2-c2ccnc(NCCCNC(=O)Nc3ccc(F)cc3)c2)c1", "growth": "-11.9% (active)"}
{"smiles": "CN1CCN(c2ccc(Nc3nc(NCCCNC(=O)c4ccc(F)cc4)c4sccc4n3)cc2)CC1", "growth": "-26.7% (active)"}
{"smiles": "CC1(C)CC[C@]2(C(=O)Nc3ccccc3)CC[C@]3(C)C(=CC[C@@H]4[C@@]5(C)CC[C@H](N)C(C)(C)[C@@H]5CC[C@]43C)[C@H]2C1", "growth": "103%"}
{"smiles": "C[C@H]1[C@H](C)CC[C@]2(COC(=O)CCC(=O)NCC#CCN3CCNCC3)CC[C@]3(C)C(=CC[C@@H]4[C@@]5(C)CCCNC(C)(C)[C@@H]5CC[C@]43C)[C@H]12", "growth": "26.3%"}
{"smiles": "O=C(Nc1ccncc1)c1ccc(-n2c(=O)[nH]c3ccccc3c2=O)cc1", "growth": "109%"}
{"smiles": "Cc1ccc(C(C)C)cc1NC(=O)c1ccccc1O", "growth": "29%"}
{"smiles": "CCCS(=O)(=O)c1oc(-c2ccc(F)cc2)nc1S(=O)(=O)c1ccc(F)cc1", "growth": "-30.9% (active)"}
{"smiles": "CN(C)c1cccc2c(S(=O)(=O)Nc3cccc(-c4csc(NC(=O)CCCCCN5CCN(c6cc7c(cc6F)C(=O)N(C6CCC(=O)NC6=O)C7=O)CC5)n4)c3)cccc12", "note": "(configuration not stated)", "growth": "82%"}
{"smiles": "CC(=C(c1ccc(OCCN2CCCCC2)cc1)c1ccc(OCCN2CCCCC2)cc1)c1ccccc1", "growth": "-78.9% (active)"}
{"smiles": "CC[C@@]1(O)C(=O)OCc2c1cc1n(c2=O)Cc2c-1nc1cc(F)c(C)c3c1c2[C@@H](N)CC3", "growth": "-59.6% (active)"}
{"smiles": "O=C(Cn1cc(CSc2nnc3oc4ccccc4n23)nn1)Nc1cccc(Cl)c1", "growth": "71%"}
{"smiles": "C=C(C)[C@@H]1CC[C@]2(C(=O)OC)CC[C@]3(C)[C@H](CC[C@@H]4[C@@]5(C)CC[C@H](N)C(C)(C)[C@@H]5CC[C@]43C)[C@@H]12", "growth": "-70% (active)"}
{"smiles": "COc1ccc(-c2nc(S(=O)(=O)c3ccc(C)cc3)c(S(C)(=O)=O)o2)cc1", "growth": "-84.6% (active)"}
{"smiles": "CCN1CCN(c2ccc(NC(=O)Nc3ccc(-c4cc(C(=O)NC(C)C)c5ncccc5n4)cc3)cc2C(F)(F)F)CC1", "growth": "-95.6% (active)"}
{"smiles": "C=C[C@H]1[C@H](O[C@@H]2OC(CO)[C@@H](O)[C@H](O)C2OC(=O)c2c(O)cc(O)cc2-c2cccc(O)c2)OC=C2C(=O)OCC[C@H]21", "note": "(some centres not stated)", "growth": "90.8%"}
{"smiles": "COc1ccc(C(C)=C(c2ccc(OCCCN(C)C)cc2)c2ccc(OCCCN(C)C)cc2)cc1", "growth": "-96.1% (active)"}
{"smiles": "CC1(C)CC[C@]23CC[C@]4(C)[C@H](CC[C@@H]5[C@@]6(C)CC[C@H](N)C(C)(C)[C@@H]6CC[C@]54C)[C@H]2[C@H]1OC3=O", "growth": "-90.8% (active)"}
{"smiles": "CCN1CCN(c2ccc(NC(=O)Nc3ccc(-c4cc(C(=O)NC)c5ncccc5n4)cc3)cc2C(F)(F)F)CC1", "growth": "-96.7% (active)"}
{"smiles": "COc1ccc2[nH]c(O)c(N=NC(=O)c3cc(-c4ccc(C)cc4)nc4ccccc34)c2c1", "growth": "91.2%"}
{"smiles": "O=C(Cn1cc(CSc2nnc3oc4ccccc4n23)nn1)Nc1ccc(Br)cc1", "growth": "88.8%"}
{"smiles": "CN1CCN(c2ccc(Nc3nc(N4CCN(S(=O)(=O)c5ccc(F)cc5)CC4)c4sccc4n3)cc2)CC1", "growth": "-86.1% (active)"}
{"smiles": "COc1ccccc1NCc1ccc(CO)n1-c1ccc(C)cc1", "growth": "109%"}
{"smiles": "CC(=C(c1ccc(OCCCN(C)C)cc1)c1ccc(OCCCN(C)C)cc1)c1ccccc1", "growth": "-88% (active)"}
{"smiles": "CN1CCN(c2ccc(Nc3nc(NCCCNC(=O)c4ccccc4)c4sccc4n3)cc2)CC1", "growth": "32.5%"}
{"smiles": "CCCCCc1ccc(S(=O)(=O)N(C(C)=O)c2cc(-c3csc(N(C)C(C)=O)n3)ccc2N2CCN(C)CC2)cc1", "growth": "-34.1% (active)"}
{"smiles": "C=C1CC[C@H](C(=C)C)[C@H]2C=C(C)C(=O)C3=C(C(=O)[C@@](C)(O)C3)[C@H]12", "growth": "-97.3% (active)"}
{"smiles": "CC(=O)Nc1nc(-c2ccc(N3CCN(C)CC3)c(NS(=O)(=O)c3cccc4c(N(C)C)cccc34)c2)cs1", "growth": "-6.28% (active)"}
{"smiles": "CNC(=O)c1cccc(N2CCc3c2ccc(NC(=O)Nc2ccc(N4CCN(C)CC4)c(C(F)(F)F)c2)c3F)c1", "growth": "-35% (active)"}
{"smiles": "CN1CCN(c2ccc(Nc3nc(N4CCN(S(=O)(=O)c5ccc(Cl)cc5)CC4)c4sccc4n3)cc2)CC1", "growth": "-87.1% (active)"}
{"smiles": "CC1(C)CC[C@]2(C(=O)NCCCNCCCCNCCCN)CC[C@]3(C)C(=CC[C@@H]4[C@@]5(C)Cc6c([nH]c7ccccc67)C(C)(C)[C@@H]5CC[C@]43C)[C@H]2C1", "growth": "95.9%"}
{"smiles": "C=CC(=O)Nc1nc(-c2cccc(NS(=O)(=O)c3cccc4c(N(C)C)cccc34)c2)cs1", "growth": "-29.3% (active)"}
{"smiles": "COC1CC(Cn2cc(COc3ccc4ccc(=O)oc4c3)nn2)C(OCc2ccccc2)C(OCc2ccccc2)C1OCc1ccccc1", "note": "(configuration not stated)", "growth": "110%"}
